Measurements: PubChem BioAssay (NCI)
Compounds without any hit were thinned out: in the full panel of roughly 83,000, 20% have a hit.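 Cell lines were cultured in 96-well plates, exposed to a single compound concentration, and assessed for percent growth 48 hours later.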 Values without a mark were called inactive. Active and inactive are the calls of the source. Rule for the calls: active = growth percent below 10; inactive = the rest.

Tests used:
Assay in all cases: NCI-60 one-dose screen, 48 h (100 = growth as untreated, 0 = no growth, -100 = all killed)
Conditions in all cases: 10 µM unless noted
[1] = test system: NCI-H23 lung
[2] = test system: NCI-H226 lung
[3] = test system: NCI-H322M lung
[4] = test system: HOP-62 NSCLC
[5] = test system: NCI-H460 lung
[6] = test system: HOP-92 NSCLC
[7] = test system: NCI-H522 lung
[8] = test system: A549/ATCC NSCLC
[9] = test system: 786-0 renal
[10] = test system: COLO 205 colon
[11] = test system: DU-145 prostate
[12] = test system: K-562 leukemia
[13] = test system: MALME-3M melanoma
[14] = test system: MDA-MB-231 breast
[15] = test system: RXF 393 renal
[16] = test system: SF-268 CNS
[17] = test system: SF-295 CNS
[18] = test system: SF-539 CNS
[19] = test system: UACC-257 melanoma
[20] = test system: M14 melanoma

Row | Structure (SMILES) | growth [1] | growth [2] | growth [3] | growth [4] | growth [5] | growth [6] | growth [7] | growth [8] | growth [9] | growth [10] | growth [11] | growth [12] | growth [13] | growth [14] | growth [15] | growth [16] | growth [17] | growth [18] | growth [19] | growth [20]
1 | Cc1ccc(-c2cc(-c3ccccc3)[nH]c(=O)c2C#N)cc1 | 96.4% | 86.8% | 91.2% | 85.3% | 90.8% | 45.7% | 74.9% | 77.3% | 88.4% | 124% | 97.3% | 74.4% | 106% | 83.8% | 101% | 92.9% | 90.4% | 81.9% | 101% | 111%
2 | COc1cc2cc(C(=O)N3C[C@@H](CCl)c4c3cc(OC(=O)N(CCC(=O)N3CCN(C)CC3)[C@H]3CCSSC3)c3ccccc43)[nH]c2c(OC)c1OC | -87% (active) | -15.3% (active) | -23% (active) | -17.8% (active) | -72.6% (active) | -7.53% (active) | -80.5% (active) | -37.3% (active) | -79.8% (active) | -65.7% (active) | -10.5% (active) | -8.96% (active) | -96.7% (active) | -74.8% (active) | -94.5% (active) | -10.3% (active) | -65.9% (active) | -80.3% (active) | -61.9% (active) | -77.2% (active)
3 | COc1c(B(O)O)cc(F)cc1-c1nc2c(F)cc3[nH]ncc3c2c2c1CCCC2 | 5.45% (active) | 4.1% (active) | 12.6% | 16.8% | 2.44% (active) | 17.2% | 5.36% (active) | 2.51% (active) | 29.2% | -16% (active) | 14.6% | 38.8% | 50.9% | 3.96% (active) | -45.4% (active) | 30.3% | 15.2% | -44% (active) | 40% | 38.2%
4 | Nc1nn2c(-c3cc4cc(Br)ccc4oc3=O)ccnc2c1N=Nc1ccc(S(N)(=O)=O)cc1 | 50.6% | 77.6% | 78.3% | 41.8% | 52% | 83.2% | 93.3% | 107% | 86.1% | 96.5% | 99.7% | 53.9% | 70.5% | -8.56% (active) | 87.1% | 78.5% | 62.2% | 55.1% | 101% | 62.2%
5 | O=CNc1ccc(-n2cnc3cc(-c4ccc(O)cc4)ccc32)cc1 | 86.5% | 83.5% | 91.1% | 85.6% | 87.4% | 96.5% | 82.1% | 86.9% | 101% | 136% | 86.7% | 64.7% | 65.9% | 108% | 86.5% | 84.6% | 103% | 60.5% | 98.8% | 91.5%
6 | COc1ccc(-c2cc(C(=O)N=Nc3c(O)[nH]c4ccc(Cl)cc34)c3ccccc3n2)cc1 | 14.3% | 81.8% | 79% | -20.9% (active) | 0.622% (active) | 117% | -16.1% (active) | -4.4% (active) | 72.4% | 7.83% (active) | 19% | 64.8% | 90.1% | -44.2% (active) | 133% | 68.8% | 96.7% | 44.8% | 106% | 76.9%
7 | C/C(=N/O)c1ccc(NC(=O)CSc2nnc(-c3ccc4nc(-c5ccc(Cl)cc5)[nH]c4c3)o2)cc1 | -18.9% (active) | 110% | 55.8% | 20.2% | 12.2% | 88.7% | -16.3% (active) | 31.8% | -59.9% (active) | 122% | 44.3% | 19.4% | -4.58% (active) | 36% | -40.6% (active) | 70.8% | 97.6% | 43% | 97.4% | 22.2%
8 | OC1CCC(Cn2c(C(F)(F)F)cc3c(Cl)ncnc32)CC1 (stereo not given) | -26% (active) | 64.4% | -13.9% (active) | 13.3% | -43.6% (active) | 78.2% | -81.3% (active) | 94% | 92.7% | 60.2% | 10.5% | -3.95% (active) | 79.3% | 2.76% (active) | 63.1% | -36.4% (active) | 75.6% | 75.6% | 9.12% (active) | -44.1% (active)
9 | CCOc1ccc2[nH]c(=O)c(C(c3nnnn3CC3CCCO3)N3CCN(Cc4ccccc4)CC3)cc2c1 (stereo not given) | 76.6% | 73.6% | 101% | 102% | 84.7% | 54% | 84.7% | 92.7% | 41.7% | 106% | 93.6% | 111% | 65% | 61.6% | 58.7% | 55.5% | 57.6% | 57.6% | 113% | 94.3%
10 | CCc1ccccc1-c1nc(CN[C@@H]2C[C@@H]3C[C@H]([C@H]2C)C3(C)C)c(C)o1 | -78.7% (active) | -68.7% (active) | -92.5% (active) | -78.9% (active) | -54.5% (active) | -81.5% (active) | -85.9% (active) | -49.7% (active) | -82.1% (active) | -74.8% (active) | -74.9% (active) | 12.2% | -80.5% (active) | -78.3% (active) | -85.1% (active) | 6.04% (active) | -93.5% (active) | -96.5% (active) | -75.8% (active) | -83.5% (active)
11 | Nc1nc(-c2ccccc2)c(N=Nc2ccc(Cl)cc2Cl)s1 | -43.8% (active) | -17.4% (active) | 4.7% (active) | -61.9% (active) | -66.8% (active) | -54.1% (active) | -15.3% (active) | 12.5% | -51.9% (active) | -16.6% (active) | 2.88% (active) | -44.7% (active) | -47.5% (active) | -89.5% (active) | -69.7% (active) | -46% (active) | -90.5% (active) | -77.2% (active) | -2.45% (active) | -59.6% (active)
12 | Cc1ccc(C(=O)Nc2cc(-n3ccnc3C)cc(C(F)(F)F)c2)cc1C#Cc1cnc2cccnn12 | -26.1% (active) | -33.1% (active) | 21% | -7.58% (active) | 5.86% (active) | -31.5% (active) | -29.1% (active) | 11.3% | 6.68% (active) | -19.9% (active) | 18.6% | -3.69% (active) | -35.6% (active) | -37.5% (active) | -54.6% (active) | 25.7% | -60.9% (active) | -81.8% (active) | 3.43% (active) | -20% (active)
13 | FC(F)(F)c1cc2c(Cl)ncnc2n1CCN1CCCCC1 | 34.8% | 97.8% | 64.2% | 76.3% | 57.9% | 94.3% | -80.1% (active) | 95.5% | 92.5% | 75.2% | 50% | 0.547% (active) | 86.9% | 38.8% | 80.8% | 9.33% (active) | 80.9% | 73.4% | 73.6% | 24.1%
14 | COC(=O)CSC1=C(C)C(=O)C(OC)=C(OC)C1=O | 94.3% | 93.1% | 93.1% | 85.3% | 96.8% | 75.5% | 72.2% | 90.4% | 99.9% | 102% | 103% | 13.6% | 89.9% | 85.4% | 105% | 100% | 106% | 98.1% | 78.1% | 91.1%
